# Source: PubChem BioAssay (NCATS)
# “And” between values parts separate entries of the source, which are not always exact repeats. Equal values may be shown once. Results filed as inconclusive are left out. Entries that show only a call come without a potency. The source made the active and inactive calls. Calls follow the shape of the dose curve; as a rule, active = well fitted cell-killing curve with a large enough effect; inconclusive = small, poorly fitted or top-dose-only effect; inactive = no such curve, though single readings can be large or run the other way. Non-standard residues stand in square brackets, D forms with d. Residues, ends and D or L forms follow the SMILES beside them. *: point of attachment. Sta = CC(C)C[C@H](N)[C@@H](O)CC(=O)O; Isovaleryl = CC(C)CC(=O)*
# Experiment: qHTS of pediatric cancer cell lines to identify multiple opportunities for drug repurposing: Confirmatory screen for DAOY cells (AID 1347114); also: nearly all actives have a fitted effect of over 65% in size
# Settings: DAOY medulloblastoma cells viability, cytotoxicity qHTS; series mostly up to 45.9 µM
# Description: Drug repurposing or repositioning has been offered as a strategy for drug development in oncology programs. This approach has special potential for childhood cancers and other rare or orphan diseases, where the expected return on new drug development has been a disincentive to pharmaceuticals.
# In this project we exploit the poly-pharmacology of drugs to discover new indications via phenotypic screening of a panel of 19 well-characterized cell lines derived from solid tumors seen in children and adolescents. The goal is to identify approved drugs with previously unrecognized anticancer properties that has the potential to reveal new mechanisms and biological processes involved in carcinogenesis or drug resistance. We employed a titration-based paradigm (quantitative high-throughput screening or qHTS), where all compounds were tested at multiple concentrations for their effect on cell viability. Concentration-response curves (CRCs) were derived directly from the primary screen, and both potency and efficacy values were used to identify compounds with robust bioactivity profiles. We screened the NIH Chemical Genomics Center (NCGC) Pharmaceutical Collection (NPC) and Mechanism Interrogation Plate (MIPE) small molecule collections of approved and investigational compounds against these cell lines; and measured metabolically active cells after 48 hours of compound treatment as a proxy for cell viability.
# Assay Submitter: Nathalia J. Martinez, National Center for Advancing Translational Sciences, National Institutes of Health, Rockville, MD, USA; email: natalia.martinez@nih.gov
# [1] Shen, M et al. Quantitative high-throughput phenotypic screening of pediatric cancer cell lines identifies multiple opportunities for drug repurposing. Oncotarget 2017 Dec 19;9(4):4758-4772. PMID 29435139.
# The cells were obtained from University of North Carolina (UNC), Pediatric Preclinical Testing Program (PPT), and Coriell Institute (CI).
# qHTS cell viability assay:
# Cells were assayed in growth media at a density of 500-1,000 cells/well. Five microliters of cells were dispensed into 1,536-well, white, solid-bottom, TC-treated plates (Greiner Bio One) using a multidrop dispenser and incubated at 37 degrees C, 5% CO2, under a humidified atmosphere for 5 hours. Twenty-three nanoliters of compounds and controls (neutral control DMSO or positive control bortezomib at final concentration of 2.3 µM) were subsequently transferred by Kalypsys pintool. For primary screens, the MIPE collection was tested at 11-point dilutions (final concentrations range from 0.78 nM to 46 µM) and the NPC collection at 8-point dilutions (final concentrations range from 0.59 nM to 46 µM). Compounds tested in follow-up screens were assayed at 11-point dilutions. Cells were incubated for 48 hours, followed by addition of 3 uL of CellTiter-Glo (Promega). After a 15 min incubation at room temperature, samples were analyzed for luminescence intensity using a ViewLux High-throughput CCD imager equipped with clear filters.
# Potency is read from the fitted curve at half-maximal effect.
row,Structure (SMILES),Potency
1,CC1(C)C(=O)N(CCN2CCC(C(=O)c3ccc(F)cc3)CC2)c2ccccc21,inactive
2,Nc1ccn([C@@H]2O[C@H](CO)[C@@H](O)C2O)c(=O)n1 (stereo not given in full),inactive
3,Clc1ccc(C(Cn2ccnc2)OCc2ccc(Sc3ccccc3)cc2)c(Cl)c1 (stereo not given),18.5 µM (active)
4,Cc1ccc(NC(=O)c2ccc(CN3CCN(C)CC3)cc2)cc1Nc1nccc(-c2cccnc2)n1,16.5 µM (active)
5,CCCCc1ccc2nc(NC(=O)OC)[nH]c2c1,0.185 µM (active)
6,CCCOc1ccc2nc(NC(=O)OC)[nH]c2c1,0.928 µM (active)
7,Cc1c(C(=O)NN2CCCCC2)nn(-c2ccc(Cl)cc2Cl)c1-c1ccc(Cl)cc1,23.3 µM (active)
8,O=C1c2c(O)cc(O)cc2OC(c2ccc(O)c(O)c2)C1O (stereo not given),inactive
9,CCN(CC)C(=S)SSC(=S)N(CC)CC,9.27 µM (active)
10,c1cnc2cc3c(cc2n1)C1CNCC3C1,inactive
11,CC(C)C[C@H](NC(=O)[C@H](Cc1ccccc1)NC(=O)c1cnccn1)B(O)O,0.0131 µM (active)
12,C[C@]12CCC(=O)C=C1CC[C@@H]1[C@H]2[C@@H](O)C[C@@]2(C)[C@H]1CC[C@]2(O)C(=O)CO,inactive
13,C=C(c1ccc(C(=O)O)cc1)c1cc2c(cc1C)C(C)(C)CCC2(C)C,inactive
14,CCN(CCO)CCCC(C)Nc1ccnc2cc(Cl)ccc12 (stereo not given),inactive
15,CN(C)c1ccc2nc3ccc(=[N+](C)C)cc-3sc2c1,4.65 µM (active)
16,CCOc1cc(CC(=O)N[C@@H](CC(C)C)c2ccccc2N2CCCCC2)ccc1C(=O)O,inactive
17,Nc1nc(Cl)nc2c1ncn2[C@H]1C[C@H](O)[C@@H](CO)O1,inactive
18,CCN(CC)CCOc1ccc(Nc2ncc3cc(-c4c(Cl)cccc4Cl)c(=O)n(C)c3n2)cc1,1.65 µM (active)
19,CC(C)CC(=O)N[C@H](C(=O)N[C@H](C(=O)N[C@@H](CC(C)C)[C@@H](O)CC(=O)N[C@@H](C)C(=O)N[C@@H](CC(C)C)[C@@H](O)CC(=O)O)C(C)C)C(C)C (Isovaleryl-VV[Sta]A[Sta]-OH),inactive
20,Cc1nc(Nc2ncc(C(=O)Nc3c(C)cccc3Cl)s2)cc(N2CCN(CCO)CC2)n1,16.5 µM (active)
21,Nc1ncn([C@H]2C[C@H](O)[C@@H](CO)O2)c(=O)n1,inactive
22,CC[C@]1(O)C[C@H]2CN(CCc3c([nH]c4ccccc34)[C@@](C(=O)OC)(c3cc4c(cc3OC)N(C=O)[C@H]3[C@@](O)(C(=O)OC)[C@H](OC(C)=O)[C@]5(CC)C=CCN6CC[C@]43[C@@H]65)C2)C1,82.7 nM (active) and 92.8 nM (active)
23,CS(=O)(=O)OCCCCOS(C)(=O)=O,inactive
24,Oc1ccc(-c2nc(-c3ccc(F)cc3)c(-c3ccncc3)[nH]2)cc1,inactive
25,O=C(NCC1CCCCN1)c1cc(OCC(F)(F)F)ccc1OCC(F)(F)F (stereo not given),inactive
